The source made the active and inactive calls. How the source made its calls: active means hit-call score of the fitted dose curve at least 0.9, where 1 is the maximum; inactive means score below 0.9.
Assay: ATG_TA_CIS: Attagene CIS-FACTORIAL HepG2 Assay for human TA Basal Promoter (AID 2282964)
Conditions: HepG2 Attagene CIS-factorial TA basal promoter reporter; actives raise or lower the signal
In short: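 HepG2 cells transiently transfected with multiplexed cis-promoter reporter units, dosed 24 h. Reporter mRNA measured by RT-PCR, 6-FAM labelling, HpaI digestion and capillary electrophoresis; bidirectional fit versus DMSO baseline, serving as background control.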

**Q.** For `O=C1C(Cl)=C(Cl)C(=O)C(Cl)=C1Cl`, which outcome is on record?
**A.** The outcome was “inactive”.

**Q.** With `N#CCCCCC#N` as the molecule, how does the outcome read?
**A.** Its outcome is “inactive”.

**Q.** With `CC1CCC(=O)O1` (stereo unspecified) as the molecule, how does the outcome read?
**A.** Its outcome is “inactive”.

**Q.** With `COc1cc(OC)c(OC)cc1C=O` as the molecule, how does the outcome read?
**A.** Its outcome is “inactive”.

**Q.** Which outcome does the source give for `CC(C)c1ccc(O)cc1` here?
**A.** Its outcome is “inactive”.

**Q.** With `C[N+](C)(C)CC(=O)[O-]` as the molecule, how does the outcome read?
**A.** Its outcome is “inactive”.

**Q.** With `O=C(NCNC(=O)NC1C(=O)NC(=O)N1CO)NC1C(=O)NC(=O)N1CO` (stereo unspecified) as the molecule, how does the outcome read?
**A.** The outcome was “inactive”.

**Q.** With `[N-]=[N+]=CC(=O)OC[C@H](N)C(=O)O` as the molecule, how does the outcome read?
**A.** The outcome was “inactive”.

**Q.** With `COCC(=O)N(c1c(C)cccc1C)N1CCOC1=O` as the molecule, how does the outcome read?
**A.** The outcome was “inactive”.

**Q.** Which outcome does the source give for `C=COCCCl` here?
**A.** The outcome was “inactive”.

**Q.** Which outcome does the source give for `C=CCN(CC=C)C(=O)C(Cl)Cl` here?
**A.** Its outcome is “inactive”.

**Q.** For `CCOC(=O)N(C)N=O`, which outcome is on record?
**A.** The outcome was “inactive”.

**Q.** Which outcome does the source give for `O=CNC(N1CCN(C(NC=O)C(Cl)(Cl)Cl)CC1)C(Cl)(Cl)Cl` (stereo unspecified) here?
**A.** Its outcome is “inactive”.

**Q.** With `CCC[N+](=O)[O-]` as the molecule, how does the outcome read?
**A.** The outcome was “inactive”.

**Q.** For `CC(C)C#N`, which outcome is on record?
**A.** Its outcome is “inactive”.

**Q.** For `S=c1[nH]c2ccccc2[nH]1`, which outcome is on record?
**A.** Its outcome is “inactive”.

**Q.** Which AC50 does the source give for `CCCCCc1cc(O)cc(O)c1` here?
**A.** Its AC50 is 149 µM (active).

**Q.** With `c1ccc(Nc2ccc3ccccc3c2)cc1` as the molecule, how does the outcome read?
**A.** Its outcome is “inactive”.

**Q.** Which outcome does the source give for `CSc1nc(N=[N+]=[N-])nc(NC(C)C)n1` here?
**A.** The outcome was “inactive”.

**Q.** With `CC=Cc1ccc2c(c1)OCO2` as the molecule, how does the outcome read?
**A.** Its outcome is “inactive”.

**Q.** Which outcome does the source give for `Cc1ccc(OP(=O)(Oc2ccc(C)cc2)Oc2ccc(C)cc2)cc1` (tested in a mixture with another compound) here?
**A.** Its outcome is “inactive”.

**Q.** Which outcome does the source give for `O=S(=O)(c1ccccc1)c1ccccc1` here?
**A.** Its outcome is “inactive”.

**Q.** Which outcome does the source give for `CC(=O)/C=C/c1ccccc1` here?
**A.** The outcome was “inactive”.

**Q.** Which outcome does the source give for `c1ccc(P(c2ccccc2)c2ccccc2)cc1` here?
**A.** Its outcome is “inactive”.

**Q.** For `CCOC(=O)COc1ccc(Cl)cc1Cl`, which outcome is on record?
**A.** The outcome was “inactive”.

**Q.** For `O=C1Nc2ccc(Cl)cc2C(c2ccccc2)=NC1O` (stereo unspecified), which outcome is on record?
**A.** Its outcome is “inactive”.

From PubChem BioAssay (EPA / NIEHS)
